# From PubChem BioAssay (EPA / NIEHS)
# Inconclusive results are not listed. Active and inactive are the calls of the source. The calls were made as follows: active = hit-call score of the fitted dose curve at least 0.9, where 1 is the maximum; inconclusive = response in the unintended direction; inactive = score below 0.9.
# Key:
# [1] = target: Norway rat Vesicular Monoamine Transporter (VMAT2), neurotransmitter transporter, Slc18a2 (gene 25549) (UniProt Q01827); assay: NVS_TR_rVMAT2: NovaScreen (NVS) Transporter Assay for Norway rat Vesicular Monoamine Transporter (VMAT2), neurotransmitter transporter (AID 2283376);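 also: actives lower the bound radioligand signal below the DMSO level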
# Chain of Norway rat Vesicular Monoamine Transporter (VMAT2), neurotransmitter transporter, Slc18a2 (gene 25549) (Q01827 whole entry, looked up): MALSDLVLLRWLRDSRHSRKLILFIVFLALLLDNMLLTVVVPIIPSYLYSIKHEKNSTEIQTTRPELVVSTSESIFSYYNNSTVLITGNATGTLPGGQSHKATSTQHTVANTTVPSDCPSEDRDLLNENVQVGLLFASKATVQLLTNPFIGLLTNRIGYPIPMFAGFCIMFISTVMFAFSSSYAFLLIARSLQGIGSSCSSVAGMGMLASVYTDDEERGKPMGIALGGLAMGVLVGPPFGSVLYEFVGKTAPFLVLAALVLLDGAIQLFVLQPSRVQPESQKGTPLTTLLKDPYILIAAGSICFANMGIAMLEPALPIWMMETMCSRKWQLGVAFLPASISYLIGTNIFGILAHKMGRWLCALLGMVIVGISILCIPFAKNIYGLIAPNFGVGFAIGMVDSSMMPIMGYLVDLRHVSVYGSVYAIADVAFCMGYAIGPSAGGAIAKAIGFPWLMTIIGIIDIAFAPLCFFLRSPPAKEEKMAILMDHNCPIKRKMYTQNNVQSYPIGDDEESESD
# Procedure, shortened: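 Rat forebrain tissue preparation used in a cell-free radioligand binding format; displacement read by filter-based scintillation counting 1 hour after dosing. Primary screen in duplicate at 25 uM, actives then run in concentration series; loss of signal versus DMSO baseline.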
# [2] = target: Estrogen receptor (Homo sapiens) (UniProt P03372); assay: NVS_NR_hER: NovaScreen (NVS) Nuclear Receptor Binding Assay for human Estrogen Receptor (ER) (AID 2283348)
# Chain of Estrogen receptor (Homo sapiens) (P03372 whole entry, looked up): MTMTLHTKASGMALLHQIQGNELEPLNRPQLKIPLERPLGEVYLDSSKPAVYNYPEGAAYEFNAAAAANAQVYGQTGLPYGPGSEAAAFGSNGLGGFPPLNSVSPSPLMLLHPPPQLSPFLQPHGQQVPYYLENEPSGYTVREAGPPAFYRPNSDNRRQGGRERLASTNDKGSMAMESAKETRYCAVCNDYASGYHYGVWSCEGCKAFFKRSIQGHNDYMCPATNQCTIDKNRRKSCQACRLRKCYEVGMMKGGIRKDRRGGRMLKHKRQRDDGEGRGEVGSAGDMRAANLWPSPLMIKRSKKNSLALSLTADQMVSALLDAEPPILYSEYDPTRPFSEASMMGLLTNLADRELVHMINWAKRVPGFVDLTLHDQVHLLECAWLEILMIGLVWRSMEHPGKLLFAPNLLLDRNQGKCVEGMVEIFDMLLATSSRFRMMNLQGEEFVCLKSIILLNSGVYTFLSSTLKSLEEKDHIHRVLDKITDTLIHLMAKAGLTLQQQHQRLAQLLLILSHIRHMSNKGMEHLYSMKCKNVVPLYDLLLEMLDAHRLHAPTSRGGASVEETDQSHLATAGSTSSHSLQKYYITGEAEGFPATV
# Procedure, shortened: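 Cell-free radioligand binding with protein extracted from MCF7 cells; scintillation counting 18 hours after dosing. Loss of signal versus DMSO baseline read as displacement; primary single-concentration screen at 25 uM in duplicate, actives retested in concentration series.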
# [3] = ACEA_ER_AUC_viability: ACEA Biosciences xCELLigence Real-Time Cell Analysis on Estrogen Receptor Agonism for Viability (AID 2283782);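 also: continuous compound exposure with impedance area under curve over 80 h; hit means loss of impedance signal meaning reduced cell growth or viability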
# Procedure, shortened: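 T-47D human breast cells in phenol red-free RPMI1640 with 10% charcoal-stripped FBS were dosed with an 8-point 1:4 dilution series from 100 uM top final concentration, in duplicate. Impedance-based growth was followed for 80 h; AUC analysed versus DMSO.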
# [4] = target: Bile acid receptor (Homo sapiens) (UniProt Q96RI1); assay: NVS_NR_hFXR_Agonist: NovaScreen (NVS) Nuclear Receptor Binding Assay for human Farnesoid X Receptor Agonism (FXR) (AID 2283347)
# Chain of Bile acid receptor (Homo sapiens) (Q96RI1 whole entry, looked up): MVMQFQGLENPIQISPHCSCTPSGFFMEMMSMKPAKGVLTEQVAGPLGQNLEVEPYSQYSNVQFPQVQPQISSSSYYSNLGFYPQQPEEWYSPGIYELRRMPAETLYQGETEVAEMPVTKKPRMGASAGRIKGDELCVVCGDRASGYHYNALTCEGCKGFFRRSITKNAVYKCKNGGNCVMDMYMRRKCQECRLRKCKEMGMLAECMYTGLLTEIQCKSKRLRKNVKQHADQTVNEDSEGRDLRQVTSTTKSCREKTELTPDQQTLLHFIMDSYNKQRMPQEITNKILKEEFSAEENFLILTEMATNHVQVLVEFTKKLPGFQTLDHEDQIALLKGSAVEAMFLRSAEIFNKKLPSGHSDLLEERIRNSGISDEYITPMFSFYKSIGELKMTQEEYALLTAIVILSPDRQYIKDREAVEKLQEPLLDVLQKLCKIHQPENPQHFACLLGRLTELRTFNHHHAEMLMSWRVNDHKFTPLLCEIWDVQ
# Procedure, shortened: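 Cell-free TR-FRET binding assay with extracted human FXR protein, agonist format, read 1 h after dosing. Primary screen at 25 uM single concentration in duplicate, actives retested in concentration series; gain of signal versus DMSO.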
# [5] = target: bovine Estrogen Receptor (ER), ESR1 (gene 407238) (UniProt P49884); assay: NVS_NR_bER: NovaScreen (NVS) Nuclear Receptor Binding Assay for bovine Estrogen Receptor (ER) (AID 2283345);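 also: actives lower the bound radioligand count which means they displace the ER ligand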
# Chain of bovine Estrogen Receptor (ER), ESR1 (gene 407238) (P49884 whole entry, looked up): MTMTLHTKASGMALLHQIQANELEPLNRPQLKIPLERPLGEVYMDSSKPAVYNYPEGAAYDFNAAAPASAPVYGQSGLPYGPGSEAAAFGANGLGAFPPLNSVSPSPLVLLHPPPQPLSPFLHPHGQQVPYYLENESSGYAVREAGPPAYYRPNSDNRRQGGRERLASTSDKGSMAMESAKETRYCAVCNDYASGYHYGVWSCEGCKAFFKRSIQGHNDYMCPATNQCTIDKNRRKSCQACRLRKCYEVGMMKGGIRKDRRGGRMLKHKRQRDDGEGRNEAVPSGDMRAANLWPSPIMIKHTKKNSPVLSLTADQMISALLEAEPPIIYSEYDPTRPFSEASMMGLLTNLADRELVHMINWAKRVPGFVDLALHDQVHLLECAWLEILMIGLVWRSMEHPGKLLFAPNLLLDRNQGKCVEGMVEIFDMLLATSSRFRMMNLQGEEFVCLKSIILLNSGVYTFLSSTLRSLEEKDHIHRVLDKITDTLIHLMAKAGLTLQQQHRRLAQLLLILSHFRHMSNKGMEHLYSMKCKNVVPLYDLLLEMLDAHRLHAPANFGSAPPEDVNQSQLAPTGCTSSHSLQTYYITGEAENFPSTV
# Procedure, shortened: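 Cell-free radioligand binding with receptor from bovine uterine membranes, read by scintillation counting 18 h after dosing. Loss of specific binding was scored against DMSO; primary screen at 25 uM in duplicate, actives then run as concentration series.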
# [6] = target: Cellular tumor antigen p53 (Homo sapiens) (UniProt P04637); assay: TOX21_p53_BLA_p2_ratio: Tox21 HCT-116 p53 Agonism Beta-lactamase Assay, Ratio, Phase 2 (AID 2283592)
# Chain of Cellular tumor antigen p53 (Homo sapiens) (P04637 whole entry, looked up): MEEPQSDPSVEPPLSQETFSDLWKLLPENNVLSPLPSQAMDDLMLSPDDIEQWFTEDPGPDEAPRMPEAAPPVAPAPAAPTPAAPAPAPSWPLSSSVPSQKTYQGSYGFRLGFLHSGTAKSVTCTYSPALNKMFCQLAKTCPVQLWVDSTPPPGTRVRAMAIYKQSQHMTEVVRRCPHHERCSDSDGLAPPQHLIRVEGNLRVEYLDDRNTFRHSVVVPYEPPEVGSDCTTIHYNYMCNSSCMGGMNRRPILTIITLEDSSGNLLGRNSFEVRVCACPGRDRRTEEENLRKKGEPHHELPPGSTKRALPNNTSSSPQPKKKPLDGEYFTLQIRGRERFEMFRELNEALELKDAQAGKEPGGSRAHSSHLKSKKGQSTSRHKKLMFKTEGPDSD
# Procedure, shortened: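 In this cell-based reporter format, HCT116 cells were dosed with chemicals delivered from DMSO by 217-fold dilution and incubated 16 h at 37C. Emission at 460 and 530 nm after 2 h CCF4-AM loading provided the ratio, fitted upward versus DMSO.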
# [7] = TOX21_p53_BLA_p3_viability: Viability Assessment in the Tox21 HCT-116 p53 Agonism Beta-lactamase Assay, Phase 3 (AID 2283593);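 also: cells exposed to compound for 16 h before reading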
# Procedure, shortened: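 HCT-116 cells (4000/well) rested 5 h at 37C, then got DMSO compounds by pin tool (217-fold dilution) for 16 h at 37C, 5% CO2. After the bla read, CellTiter-Glo was added and luminescence read at 30 min, room temperature.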
# [8] = target: Cellular tumor antigen p53 (Homo sapiens) (UniProt P04637); assay: TOX21_p53_BLA_p3_ratio: Tox21 HCT-116 p53 Agonism Beta-lactamase Assay, Ratio, Phase 3 (AID 2283596)
# Procedure, shortened: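 HCT116 p53-bla cells (4000/well) given compound in DMSO (217-fold dilution) after 5 h, incubated 16 h at 37C. CCF4-AM substrate 2 h at room temperature; 460/530 nm emission ratio, gain fitted against DMSO.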
# [9] = target: mouse Estrogen Receptor alpha (Era), Esr1 (gene 13982) (UniProt P19785); assay: NVS_NR_mERa: NovaScreen (NVS) Nuclear Receptor Binding Assay for mouse Estrogen Receptor alpha (Era) (AID 2283378);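 also: hit means loss of bound radioligand signal relative to DMSO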
# Chain of mouse Estrogen Receptor alpha (Era), Esr1 (gene 13982) (P19785 whole entry, looked up): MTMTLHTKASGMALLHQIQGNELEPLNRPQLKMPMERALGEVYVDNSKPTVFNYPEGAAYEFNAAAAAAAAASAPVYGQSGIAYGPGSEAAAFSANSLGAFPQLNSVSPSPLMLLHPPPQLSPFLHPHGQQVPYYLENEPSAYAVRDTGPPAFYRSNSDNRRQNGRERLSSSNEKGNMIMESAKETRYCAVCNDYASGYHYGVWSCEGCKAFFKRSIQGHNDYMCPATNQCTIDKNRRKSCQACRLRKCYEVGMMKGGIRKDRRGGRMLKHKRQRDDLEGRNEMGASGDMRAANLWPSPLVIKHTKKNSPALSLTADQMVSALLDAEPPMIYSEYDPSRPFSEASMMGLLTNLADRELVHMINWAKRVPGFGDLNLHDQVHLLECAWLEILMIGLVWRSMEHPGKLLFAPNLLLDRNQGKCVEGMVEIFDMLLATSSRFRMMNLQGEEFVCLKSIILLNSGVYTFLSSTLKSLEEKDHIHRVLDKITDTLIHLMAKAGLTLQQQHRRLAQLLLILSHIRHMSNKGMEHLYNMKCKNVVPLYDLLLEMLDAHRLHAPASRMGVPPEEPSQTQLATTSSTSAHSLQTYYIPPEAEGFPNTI
# Procedure, shortened: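 Filter scintillation counts of bound radioligand, measured 18 h post-dose, gave the readout; decreased signal relative to DMSO controls indicated displacement from mouse Era. Primary screen ran in duplicate at 25 uM; active chemicals were retested across concentrations.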
# [10] = TOX21_p53_BLA_p2_viability: Viability Assessment in the Tox21 HCT-116 p53 Agonism Beta-lactamase Assay, Phase 2 (AID 2283591);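 also: compound exposure lasted 16 h at 37 °C; actives lower the ATP signal meaning cytotoxicity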
# Procedure, shortened: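 HCT-116 p53-bla cells (4000/well) rested 5 h at 37C, then received compounds in DMSO (217-fold dilution) for 16 h at 37C, 5% CO2. After the CCF4 read, CellTiter-Glo was added; ATP luminescence was read after 30 min at room temperature.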
# [11] = TOX21_p53_BLA_p4_viability: Viability Assessment in the Tox21 HCT-116 p53 Agonism Beta-lactamase Assay, Phase 4 (AID 2283597);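 also: hits lower the luminescence signal meaning cytotoxicity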
# Procedure, shortened: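 We seeded HCT116 p53 reporter cells at 4000/well and waited 5 h. We then added compounds in DMSO at a 217-fold dilution and incubated for 16 h. Viability was read as CellTiter-Glo luminescence after 30 min at RT.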
# [12] = TOX21_p53_BLA_p5_viability: Viability Assessment in the Tox21 HCT-116 p53 Agonism Beta-lactamase Assay, Phase 5 (AID 2283600)
# Procedure, shortened: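 Compounds, pinned from DMSO at 217-fold dilution, were left on the cells for 16 h. The viability endpoint was ATP content measured by CellTiter-Glo luminescence, where falling signal reflects cytotoxicity.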
# [13] = target: Cellular tumor antigen p53 (Homo sapiens) (UniProt P04637); assay: TOX21_p53_BLA_p4_ratio: Tox21 HCT-116 p53 Agonism Beta-lactamase Assay, Ratio, Phase 4 (AID 2283601)
# Procedure, shortened: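 HCT116 cells carrying an inducible beta-lactamase reporter were plated at 4000 cells/well, rested 5 h, then exposed to compounds in DMSO (217-fold dilution) for 16 h at 37C. CCF4-AM substrate was loaded 2 h at room temperature; 460/530 nm emission ratio scored gain-of-signal versus DMSO.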
# [14] = target: Cellular tumor antigen p53 (Homo sapiens) (UniProt P04637); assay: TOX21_p53_BLA_p5_ratio: Tox21 HCT-116 p53 Agonism Beta-lactamase Assay, Ratio, Phase 5 (AID 2283599)
# Procedure, shortened: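 HCT-116 cells carrying a p53-inducible beta-lactamase reporter were seeded at 4000 cells/well and dosed after 5 h with compound in DMSO (217-fold dilution). After 16 h at 37C, CCF4-AM substrate was added for 2 h, and the 460/530 nm emission ratio was scored as gain-of-signal versus DMSO.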
structure (smiles),measurement,setting,value
Cc1oc2c(NC(=O)c3c(Cl)cccc3Cl)cccc2c1C(C)(C)O,AC50,[1],11.9 µM (active)
CN(c1nccc(=O)[nH]1)C1CCN(c2nc3ccccc3n2Cc2ccc(F)cc2)CC1,outcome,[1],inactive
CCOCN(C(=O)CS(=O)(=O)O)c1c(C)cccc1CC,outcome,[1],inactive
CCCCC(CC)C(=O)O (configuration not stated),outcome,[1],inactive
C/C=C\C/C=C/CCCCCCCCOC(C)=O,outcome,[1],inactive
Cc1cc(CCC(=O)OCCOCCOCCOC(=O)CCc2cc(C)c(O)c(C(C)(C)C)c2)cc(C(C)(C)C)c1O,outcome,[1],inactive
CCCN(CCC)c1c([N+](=O)[O-])cc(S(C)(=O)=O)cc1[N+](=O)[O-],outcome,[2],inactive
same,AC50,[3],50 µM (active)
CCOC(=O)CC(=O)OCC,outcome,[1],inactive
CC(C)(C)CC(C)(C)c1ccc(OCCOCC[N+](C)(C)Cc2ccccc2)cc1,outcome,[1],inactive
O=C=NC1CCC(CC2CCC(N=C=O)CC2)CC1 (configuration not stated),AC50,[1],9.03 µM (active)
CCN(CCC#N)c1ccc(N=Nc2c(Cl)cc([N+](=O)[O-])cc2Cl)cc1,outcome,[4],inactive
C[Si](C)O[Si](C)C,outcome,[1],inactive
CCCCOC(=O)[C@@H](C)Oc1ccc(Oc2ccc(C(F)(F)F)cn2)cc1,outcome,[4],inactive
CN(C)C(=O)Nc1cccc(OC(=O)NC(C)(C)C)c1,outcome,[5],inactive
same,outcome,[6],inactive
same,outcome,[7],inactive
same,outcome,[8],inactive
COC(=O)C(C)N(C(=O)Cc1ccccc1)c1c(C)cccc1C (configuration not stated),outcome,[2],inactive
same,outcome,[9],inactive
same,outcome,[10],inactive
same,outcome,[8],inactive
CCN(CC)c1c([N+](=O)[O-])cc(C(F)(F)F)c(N)c1[N+](=O)[O-],outcome,[2],inactive
same,outcome,[10],inactive
same,outcome,[6],inactive
same,outcome,[8],inactive
same,outcome,[11],inactive
same,outcome,[12],inactive
same,outcome,[13],inactive
Cc1ccc(O)c(C(C)(C)C)c1,outcome,[1],inactive
NNC(=O)c1ccncc1,outcome,[1],inactive
CC(C)OC(=O)C(O)(c1ccc(Cl)cc1)c1ccc(Cl)cc1,outcome,[2],inactive
same,outcome,[9],inactive
same,AC50,[10],70.6 µM (active)
same,outcome,[6],inactive
same,outcome,[7],inactive
same,outcome,[8],inactive
same,AC50,[14],66.6 µM (active)
same,outcome,[12],inactive
same,AC50,[13],69.8 µM (active)
COc1ccc(OC)c(N=Nc2c(O)ccc3ccccc23)c1,AC50,[1],0.107 µM (active)
C=C(C)C(=O)OCCOCCOCCOC(=O)C(=C)C,outcome,[1],inactive
[Cl][Dy]([Cl])[Cl],outcome,[1],inactive
CCCC(O)C(O)CO (configuration not stated),outcome,[1],inactive
CSc1ccc(C(=O)C(C)(C)N2CCOCC2)cc1,AC50,[2],25 µM (active)
same,outcome,[9],inactive
same,outcome,[10],inactive
same,outcome,[6],inactive
same,outcome,[7],inactive
same,outcome,[11],inactive
same,outcome,[14],inactive
same,outcome,[12],inactive
CC(C)CCCCCCOC(=O)c1ccc(C(=O)OCCCCCCC(C)C)c(C(=O)OCCCCCCC(C)C)c1,outcome,[1],inactive
[Cl][Sc]([Cl])[Cl],outcome,[1],inactive
CCCCCCCCCCCCCCCC[N+](C)(C)CC,outcome,[1],inactive
COc1cccc(O)c1,outcome,[1],inactive
CC[N+](CC)(CC(=O)Nc1c(C)cccc1C)Cc1ccccc1,outcome,[1],inactive
